{"source": "PubChem BioAssay AID2401", "about": "(Southern Research Specialized Biocontainment Screening …, 2010)", "note": "The campaign covered roughly 2,200 compounds. About 530 (24%) were called active.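 The calls were made as follows: active = inhibition above a set limit at one or more concentrations of the dose series; inactive = inhibition under that limit at every dose.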 Only a sample is shown. Results with a measured potency or affinity are listed apart."}
{"test": "S. Typhimurium nonspecific reporter signal inhibition – Salmonella Typhimurium, GFP fluorescence, counter-screen for PhoP regulon inhibitor project, dose response (AID 2401);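 also: S. typhimurium with Mg-insensitive nmpC-GFP reporter grown at 10 µM Mg2+; drop in reporter fluorescence reflects general culture growth inhibition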", "conditions": "4 h; series mostly up to 150 µM"}
{"compound": "O=C(CCCN1Cc2ccccc2C1)c1ccc(F)cc1", "outcome": "inactive"}
{"compound": "CCOc1ccc(/C=C/C(=O)Nc2ccc(OC)cc2[N+](=O)[O-])cc1", "outcome": "inactive"}
{"compound": "O=C(CSc1nc2ccccc2[nH]1)Nc1ccc(F)c(F)c1", "outcome": "inactive"}
{"compound": "O=C(CNc1ccccc1)Nc1ccc(F)cc1", "outcome": "inactive"}
{"compound": "COc1ccc(NC(=O)ON=C2c3ccccc3-c3ccccc32)cc1", "outcome": "inactive"}
{"compound": "Cc1ccc(-c2cc(-c3ccc(Cl)cc3)c(C#N)c(N)n2)o1", "outcome": "inactive"}
{"compound": "O=C1CCc2cc(S(=O)(=O)N3CCN(c4cccc(Cl)c4)CC3)ccc2N1", "outcome": "inactive"}
{"compound": "Cc1ccc(NC(NC(=O)c2ccccn2)C(Cl)(Cl)Cl)cc1", "note": "(centres undefined)", "outcome": "inactive"}
{"compound": "CCNC(=S)NNC(=O)c1ccc(OC(F)F)cc1", "outcome": "inactive"}
{"compound": "S=C(Nc1ccc(Cl)c(Cl)c1)N1CCOCC1", "outcome": "inactive"}
{"compound": "COC(=O)CCC(=O)Nc1ccc(Cl)c(Cl)c1", "outcome": "inactive"}
{"compound": "CCN(C(=O)COc1cc(=O)n(CC)c2ccccc12)c1cccc(Cl)c1", "outcome": "inactive"}
{"compound": "O=C(c1ccc(Oc2ccccc2)cc1)c1nc2c(n1O)CCCC2", "outcome": "inactive"}
{"compound": "CC(C)(C)c1cc2cccnc2n1Cc1cccc(Cl)c1", "outcome": "inactive"}
{"compound": "Nc1ncncc1-c1ccc([N+](=O)[O-])cc1", "outcome": "inactive"}
{"compound": "O=C(Cn1ncc2c(=O)oc3ccccc3c21)N1CCN(c2ccccn2)CC1", "outcome": "inactive"}
{"compound": "O=C1CC(SCc2nc3ccccc3[nH]2)C(=O)N1c1ccc(Cl)cc1", "note": "(centres undefined)", "outcome": "inactive"}
{"compound": "Cc1ccc(C(=O)CSC2=C(C#N)C(c3ccco3)CC(=O)N2)c(C)c1", "note": "(centres undefined)", "outcome": "inactive"}
{"compound": "O=c1cc(-c2ccc([N+](=O)[O-])cc2)nc2cc(-c3ccc(Cl)cc3)[nH]n12", "outcome": "inactive"}
{"compound": "Cc1ccc2cccc(Oc3ncnc4scc(-c5ccccc5)c34)c2n1", "outcome": "inactive"}
{"compound": "CN1c2ccccc2C(=O)NC1c1ccc([N+](=O)[O-])s1", "note": "(centres undefined)", "outcome": "inactive"}
{"compound": "NC(CSC12CC3CC(CC(C3)C1)C2)C(=O)O", "note": "(centres undefined)", "outcome": "inactive"}
{"compound": "Cc1cc(-c2nnc(-c3ccccc3)c(-c3ccccc3)n2)c(C)o1", "outcome": "inactive"}
{"compound": "Cc1ccc(-n2c(C)cc(/C=N/NC(N)=S)c2C)cc1", "outcome": "inactive"}
{"compound": "CCN(CC)S(=O)(=O)c1cccc(C(=O)NC(Cc2c[nH]c3ccccc23)c2nnc3n2CCC3)c1", "note": "(centres undefined)", "outcome": "inactive"}
{"compound": "CCn1c2ccccc2c2cc(/C=N/NC(=O)c3ccccc3)ccc21", "outcome": "inactive"}
{"compound": "O=C(N/N=C/c1ccco1)c1cccc(S(=O)(=O)Nc2ccccc2Cl)c1", "outcome": "inactive"}
{"compound": "O=C1c2ccccc2C2=Nc3ccccc3SC(c3cccc(F)c3)C12", "note": "(centres undefined)", "outcome": "inactive"}
{"compound": "CC1C(C#N)=C(N)OC2=C1C(=O)CCC2", "note": "(centres undefined)", "outcome": "inactive"}
{"compound": "Cc1cccc(NC(=O)CCC(=O)OCc2ccc(Br)cc2)c1", "outcome": "inactive"}
{"compound": "Cc1ccnc2nc(C(=O)Nc3ccc4c(c3)OCO4)nn12", "outcome": "inactive"}
{"compound": "CN(C)c1ccc([C@@H]2[C@@H]([N+](=O)[O-])[C@H]3C=Cc4ccccc4N3[C@H]2C(=O)c2ccc(Cl)cc2)cc1", "outcome": "inactive"}
{"compound": "COc1ccc(OC)c(/C=N/NC(=O)c2cc3c(OC)c(OC)ccc3[nH]2)c1", "outcome": "inactive"}
{"compound": "O=C(Cc1cccs1)Nc1cccc(-c2nc3cc4ccccc4cc3[nH]2)c1", "outcome": "inactive"}
{"compound": "Cc1cc(/C=N/n2cnnc2)c(C)n1-c1ccc(OCc2ccc(F)cc2)cc1", "outcome": "inactive"}
{"compound": "O=C(O)CC(NC(=S)NCc1ccccc1)C(=O)O", "note": "(centres undefined)", "outcome": "inactive"}
{"compound": "COc1ccc(/C=N/Nc2cc(C)nc3c(C)cccc23)cc1", "outcome": "inactive"}
{"compound": "COC(=O)c1ccc(Nc2cc(C)nc3ccccc23)cc1", "outcome": "inactive"}
{"compound": "O=c1c2oc3ccccc3c2ncn1Cc1ccc(Cl)cc1", "outcome": "inactive"}
{"compound": "Cc1[nH]n(-c2ccccc2)c(=O)c1-c1ccc(Cl)cc1", "outcome": "inactive"}
{"compound": "Cc1c(C(c2cccc([N+](=O)[O-])c2O)c2c(C)n(C)n(-c3ccccc3)c2=O)c(=O)n(-c2ccccc2)n1C", "outcome": "inactive"}
{"compound": "COc1ccc(OC)c(NC(=O)c2ccccc2NS(=O)(=O)c2cccc3cccnc23)c1", "outcome": "inactive"}
{"compound": "Nc1nnc(SCc2ccc3c(c2)OCO3)s1", "outcome": "inactive"}
{"compound": "CCOC(=O)C(NS(=O)(=O)c1ccccc1)(C(F)(F)F)P(=O)(OCC(C)C)OCC(C)C", "note": "(centres undefined)", "outcome": "inactive"}
{"compound": "c1ccc(-c2cc(CSc3nc4ccccc4[nH]3)on2)cc1", "outcome": "inactive"}
{"compound": "Cc1ccc(N=Cc2sc(O)c3ccccc23)cc1", "outcome": "inactive"}
{"compound": "N=c1sccn1CC(=O)Nc1ccccc1Oc1ccccc1", "outcome": "inactive"}
{"compound": "O=C(NCCNc1ccc([N+](=O)[O-])cc1C(F)(F)F)c1ccc(F)cc1", "outcome": "inactive"}
{"compound": "O=C(NCCNc1ccc([N+](=O)[O-])cc1C(F)(F)F)c1ccccc1F", "outcome": "inactive"}
{"compound": "O=C(NCC(=O)N(c1cccnc1)C(C(=O)NCc1ccco1)c1ccccc1)c1ccco1", "note": "(centres undefined)", "outcome": "inactive"}
{"compound": "COc1ccc(N2C(=O)[C@@H]3[C@H](C2=O)[C@H]2c4ccccc4C=CN2[C@@H]3C(=O)Nc2ccccc2)cc1", "outcome": "inactive"}
{"compound": "CCCc1cc(C(=O)Cc2ccc(C(=O)OCC)o2)c(O)cc1O", "outcome": "inactive"}
{"compound": "CCOc1ccccc1NS(=O)(=O)c1ccc(Br)s1", "outcome": "inactive"}
{"compound": "O=C(Oc1ccc(N(Cc2cccs2)C2=NS(=O)(=O)c3ccccc32)cc1)c1ccc(Cl)cc1", "outcome": "inactive"}
{"compound": "COc1ccc2c(c1)CC/C(=C\\Nc1ccc3c(c1)OCO3)C2=O", "outcome": "inactive"}
{"compound": "CCN(CC)CCNC(=O)c1cn(CC)c2cc(N3CCN(C(=O)c4ccco4)CC3)c(F)cc2c1=O", "outcome": "inactive"}
{"compound": "CN(C)CCNC(=O)c1ccc(COCC(F)(F)F)cc1", "outcome": "inactive"}
{"compound": "COC(=O)COc1ccc(S(=O)(=O)Nc2ccccc2SC)cc1", "outcome": "inactive"}
{"compound": "Cc1cc(CNC(=O)Nc2ccc3c(c2)OCO3)nn1C", "outcome": "inactive"}
{"compound": "Oc1ccc(Nc2nc(-c3cccs3)cs2)cc1", "outcome": "inactive"}
{"compound": "O=C(NCc1cn2ccsc2n1)Nc1ccc(Cl)cc1", "outcome": "inactive"}
{"compound": "CC(C)c1ccc(NC(=O)N(CCc2nc3ccccc3[nH]2)C2CCCC2)cc1", "outcome": "inactive"}
{"compound": "Brc1ccc2cccnc2c1", "outcome": "inactive"}
{"compound": "O=C1C2C3c4ccccc4C(c4ccccc43)C2C(=O)N1c1cccc2cccnc12", "note": "(centres undefined)", "outcome": "inactive"}
{"compound": "C/C(=N/Nc1nc(-c2ccccc2)cc(-c2ccc(F)cc2)n1)c1cccc(N)c1", "outcome": "inactive"}
{"compound": "CC(=O)Nc1c(C#N)c(C(C)(C)C)cn1C", "outcome": "inactive"}
{"compound": "CCOc1cc(C2C(C(=O)OC)=C(C)N=C3SCCC(=O)N32)ccc1OC(C)=O", "note": "(centres undefined)", "outcome": "inactive"}
{"compound": "O=C(NCc1ccc2c(c1)OCO2)c1ccc(-n2cnnn2)cc1", "outcome": "inactive"}
{"compound": "CCCN1C(=O)SC(CC(=O)Nc2ccc(Br)cc2)C1=O", "note": "(centres undefined)", "outcome": "inactive"}
{"compound": "CCn1c(C)cc(=S)c2ccccc21", "outcome": "inactive"}
{"compound": "O=C(NCCCN1CCCC1=O)c1ccc(Cl)c(NS(=O)(=O)c2ccc(F)cc2)c1", "outcome": "inactive"}
{"compound": "CC1CCCCN1Cc1cnc(Cl)s1", "note": "(centres undefined)", "outcome": "inactive"}
{"compound": "Oc1ccc(Br)cc1-c1ccn[nH]1", "outcome": "inactive"}
{"compound": "Cc1ccc(N(CC(=O)Nc2cccc(C)c2)S(=O)(=O)c2cccc3nonc23)cc1", "outcome": "inactive"}
{"compound": "Cc1ncc(C23CC4CC(CC(C4)C2)C3)[nH]1", "outcome": "inactive"}
{"compound": "O=C1C2=C(NC(=S)NC2c2ccc(Cl)cc2)NC(c2ccc(Cl)cc2)N1c1ccc(Cl)cc1", "note": "(centres undefined)", "outcome": "inactive"}
{"compound": "Cc1ccc(C=Nc2ccccc2C(N)=O)cc1", "outcome": "inactive"}
{"compound": "CC(C)CCn1c(SCC(=O)N2CC(=O)Nc3ccccc32)nc2scc(-c3cccs3)c2c1=O", "outcome": "inactive"}
{"compound": "C=CCNc1ncnc2ccc(Br)cc12", "outcome": "inactive"}
{"compound": "c1coc(CNc2ncnc3ccccc23)c1", "outcome": "inactive"}
{"compound": "CCOC(=O)N1CCN(S(=O)(=O)c2ccc(C(=O)NNc3nc4cc(C)cc(C)c4s3)cc2)CC1", "outcome": "inactive"}
{"compound": "c1ccc(CN2CCN(c3nc(-c4ccccc4)nc(-n4ccnc4)n3)CC2)cc1", "outcome": "inactive"}
{"compound": "CCCOC(=O)Oc1ccc2c(=O)c(Oc3cc(C)cc(C)c3)coc2c1", "outcome": "inactive"}
{"compound": "Cc1ccccc1NC(=S)NC1CCN(Cc2ccccc2)CC1", "outcome": "inactive"}
{"compound": "OC1(c2ccc3ccccc3c2)CCN(Cc2ccccc2)C1", "note": "(centres undefined)", "outcome": "inactive"}
{"compound": "O=C1c2cccc(OCC(=O)N3N=C(c4cccs4)CC3c3ccc(F)cc3)c2CCN1Cc1cccnc1", "note": "(centres undefined)", "outcome": "inactive"}
{"compound": "COc1ccc(O)c(/C=c2/sc3nc4cc(C)c(C)cc4n3c2=O)c1", "outcome": "inactive"}
{"compound": "Cc1ccc2c(CN3CCC(C)CC3)cc(=O)oc2c1", "outcome": "inactive"}
{"compound": "O=C(Cn1cnc2ccccc2c1=O)NCc1ccco1", "outcome": "inactive"}
{"compound": "CCn1nc(C(=O)OC(C(=O)c2c[nH]c3ccccc23)c2ccccc2)c2ccccc2c1=O", "note": "(centres undefined)", "outcome": "inactive"}
{"compound": "Cc1ccc(C)c(C(=O)NCc2ccncc2)c1", "outcome": "inactive"}
{"compound": "CCOC(=O)c1ccc(N2CCN(c3ccc(F)cc3)CC2)c(NC(=O)Nc2cccc(OC)c2)c1", "outcome": "inactive"}
{"compound": "CCN(CC)CCN(Cc1cc2cc3c(cc2[nH]c1=O)OCCO3)C(=O)NC1CCCCC1", "outcome": "inactive"}
{"compound": "N#Cc1c(-c2ccccc2)ccn(Cc2cccc(Cl)c2)c1=O", "outcome": "inactive"}
{"compound": "CSc1nnc(NC(=O)CCc2ccccc2)s1", "outcome": "inactive"}
{"compound": "O=C(CSc1nc(Nc2ccccc2)nc(N2CCOCC2)n1)Nc1ccc([N+](=O)[O-])cc1", "outcome": "inactive"}
{"compound": "O=C(Nc1cc(C(F)(F)F)ccc1Cl)C(NCc1ccccc1)c1ccccc1", "note": "(centres undefined)", "outcome": "inactive"}
{"compound": "O=C(NC1CCCC1)c1ccc(Cl)s1", "outcome": "inactive"}
{"compound": "O=C(NNc1nc(-c2ccccc2)cs1)c1ccccc1", "outcome": "inactive"}
{"compound": "COc1ccc(C2=Nc3cccc4cccc(c34)N2)cc1", "outcome": "inactive"}
{"compound": "CCN(CC)S(=O)(=O)c1ccc(C(=O)N2CCN=C2SCc2cccnc2)cc1", "outcome": "inactive"}
{"compound": "Cc1cc(C)n2c(SCC(=O)NCc3ccco3)nnc2n1", "outcome": "inactive"}
{"compound": "Cc1ccc2nc(-c3ccc(Br)o3)oc(=O)c2c1", "outcome": "inactive"}
{"compound": "NC1=NC(=Nc2ccc(Br)cc2)c2ccccc21", "outcome": "inactive"}
{"compound": "Cn1cnnc1SCC(=O)Nc1cccc(C(=O)O)c1", "outcome": "inactive"}
{"compound": "Nc1c(C(=O)Nc2ccc(F)cc2)sc2nc(-c3ccco3)ccc12", "outcome": "inactive"}
{"compound": "COc1ccc2nc(-c3ccccc3)cc(OC)c2c1", "outcome": "inactive"}
{"compound": "Cc1cccc(-n2c(N)cc(=O)[nH]c2=S)c1", "outcome": "inactive"}
{"compound": "COc1ccc(OCCSc2nnc(-c3ccc(OC)cc3)n2N)cc1", "outcome": "inactive"}
{"compound": "CCOC(=O)N1CCN(S(=O)(=O)c2ccc(C(=O)NNc3nc4c(C)cc(C)cc4s3)cc2)CC1", "outcome": "inactive"}
{"compound": "Oc1ccc(NCc2ccccc2OCc2ccccc2F)cc1", "outcome": "inactive"}
{"compound": "c1ccc2c(c1)CCN(c1ncnc3c1[nH]c1ccccc13)C2", "outcome": "inactive"}
{"compound": "O=C(Nc1ccc(S(=O)(=O)N2CCCC2)cc1)c1ccc(CN2CCc3ccccc3C2)cc1", "outcome": "inactive"}
{"compound": "O=C(C(=O)N1CCc2ccccc2C1)N1CCc2ccccc2C1", "outcome": "inactive"}
